# Compound activity: PubChem, National Center for Advancing Translational Sciences (NCATS)
# DT40 TDP1 no CPT: qHTS for Inhibitors of human tyrosyl-DNA phosphodiesterase 1 (TDP1): qHTS in cells in absence of CPT; DT40 Tdp1-/- hTDP1 cells, no CPT, ATP luminescence, 48 h; Potency, µM (doses to about 46.2 µM), without a hit: at the highest dose activity change, negative = growth inhibition, actives largely listed as inhibitors; 15% of 420,000 active; further: potency means the concentration at half of the fitted maximal effect; nearly all actives have a fitted effect of over 55% in size
#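 Compound effects on proliferation are scored in DT40 Tdp1-/-;hTDP1 cells in the absence of CPT. ATP levels (CellTiter-Glo luminescence) are recorded after a ≥48 hr, 37 °C incubation.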
# Gal4-VP16 FLuc: counter-screen for ROR gamma inhibitors: Gal4-VP16 reporter; Drosophila S2 Gal4-VP16 UAS-luciferase, luminescence, 20 h; Potency, µM (series often up to 53.6 µM), for inactives: at the highest dose activity, negative = inhibition, hits mostly inhibitors; 3.5% of 310,000 active; AID 2546;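 further: Gal4-VP16 expression switched on by copper sulfate through the metallothionein promoter; potency means the concentration at half of the fitted maximal effect; nearly all actives have a fitted effect of over 50% in size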
# LDHA inh: inhibitors of human lactate dehydrogenase A; P00338; purified LDHA, NADH/diaphorase-resazurin fluorescence; active compounds read low; activity change, % (values are at about 110 or 230 µM); 0.15% of 480,000 active; AID 1347041; in the data active means activity change below about -30%; inconclusive means mostly about -25% to -30%;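 further: plate controls were DMSO wells for no effect and wells without enzyme for full effect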
#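 Remaining NADH was detected by diaphorase (0.133 mg/mL) converting 37 µM resazurin to fluorescent resorufin, read at 0 and 20 minutes. The preceding 5-minute room-temperature reaction used 2 nM LDHA, 0.2 mM sodium pyruvate and 0.06 mM NADH at pH 7.4.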
# RORg inh: inhibitors of mouse ROR gamma transcriptional activity; 5.4% of 310,000 active; Drosophila S2 Gal4-RORgamma UAS-luciferase reporter, 20 h; Potency, µM (highest dose often 53.6 µM), for inactives: top-dose activity change, negative = inhibition, usual class: inhibitors; further: potency means the concentration at half of the fitted maximal effect; nearly all actives have a fitted effect of over 60% in size
# Target sequence (P51450 whole entry, looked up, the tested form may be a part): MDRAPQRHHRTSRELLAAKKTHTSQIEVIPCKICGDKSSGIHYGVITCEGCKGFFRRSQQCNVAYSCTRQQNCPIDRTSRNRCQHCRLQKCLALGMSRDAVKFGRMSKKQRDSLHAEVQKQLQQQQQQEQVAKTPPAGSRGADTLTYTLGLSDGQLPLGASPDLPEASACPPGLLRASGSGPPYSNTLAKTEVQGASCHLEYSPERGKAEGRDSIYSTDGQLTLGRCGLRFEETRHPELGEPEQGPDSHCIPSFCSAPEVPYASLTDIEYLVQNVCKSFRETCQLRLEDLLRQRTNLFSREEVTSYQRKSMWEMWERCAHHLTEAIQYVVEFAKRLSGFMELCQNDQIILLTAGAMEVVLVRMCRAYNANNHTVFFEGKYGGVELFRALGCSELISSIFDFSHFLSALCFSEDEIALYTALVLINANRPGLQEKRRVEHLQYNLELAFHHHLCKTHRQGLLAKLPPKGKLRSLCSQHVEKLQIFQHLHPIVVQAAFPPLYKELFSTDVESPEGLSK
#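 ROR gamma transcriptional activity was tracked as Gal4-UAS luciferase output in stably transfected Drosophila Schneider cells, with compound added 1 hr before 700 uM copper sulfate induction and a 20 hr ambient-temperature incubation.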
# DT40 TDP1 CPT: DT40-hTDP1 cell growth loss with CPT; chicken DT40 Tdp1-/-;hTDP1 cells + 20 nM CPT, ATP luminescence, 48 h; Potency, µM (highest dose often 46.2 µM), without a hit: top-dose activity change, negative = growth inhibition, most hits filed as inhibitors; 12% of 420,000 active; further: potency means the concentration at half of the fitted maximal effect; nearly all actives have a fitted effect of over 55% in size
#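 Chicken DT40 Tdp1-/- cells complemented with human TDP1, 400 cells/well, exposed to compounds plus 20 nM camptothecin for at least 48 h at 37 C; viability read as ATP content by CellTiter-Glo luminescence.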
# IL1B secr inh: blocks inflammasome-driven IL-1 beta release; 4.7% of 360,000 active; activity change, % at 57.5 µM; THP-1 LPS/ATP IL-1B secretion, AlphaLISA, 16 h; active compounds read low; in the data active means activity change below about -50%; inconclusive means mostly about -30% to -49%
#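 THP-1 cells pretreated 1 hr with compounds (up to 57.5 uM final), then stimulated with LPS (250 ng/mL final) plus ATP (1.25 mM final); secreted IL-1B measured by AlphaLISA after 16 hr, decreased signal indicating inhibition.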
# * marks the source's active call; other numbers are inactive results; ? = inconclusive; / = not tested or not shown; [ ] = dose if it differs, or a comment. A selection: hits, their analogues and other compounds. The true share with any hit is near 18%. Unless noted, the call rests on the fitted dose curve; in most records, active means well fitted curve in the direction sought with a large enough effect; inconclusive means small, poorly fitted or top-dose-only effect, or another doubt; inactive means no such curve, though single readings can be large; an effect the other way counts as inactive or inconclusive. Unless noted, on the % scale 0 is the no-effect control and ±100 the full control effect.
SMILES,DT40 TDP1 no CPT,Gal4-VP16 FLuc,LDHA inh,RORg inh,DT40 TDP1 CPT,IL1B secr inh
CCOc1cccc(C(=O)Nc2nc3c(s2)CC(C(C)(C)C)CC3)c1 (stereo unspecified),20.6µM*,/,-0.8,/,20.6µM*,/
CCc1cccc(CC)c1NC(=S)NCCc1c(C)[nH]c2ccccc12,?,7.08µM*,-9.0,?,?,-20.8
CN(CC(=O)Nc1ccc(S(=O)(=O)N2CCCC2)cc1)Cc1c(F)cccc1Cl,16.4µM*,-7.9%,-7.1,-0.4%,14.6µM*,-59.6*
Cc1ccc(NC(=O)CN(C)C(=O)C(c2ccccc2)c2ccccc2)cc1,?,/,-2.2,/,?,-0.3
CCC(C)COC(=O)C(C#N)c1nc2ccccc2nc1N1CCCCC1 (stereo unspecified),16.4µM*,2.6%,-1.1,5.01µM*,?,-27.8
COc1cc2c(NC3CCN(C)CC3)nc(N3CCCN(C)CC3)nc2cc1OCCCCCC(N)=O,?,/,12.1,/,7.1%,/
CC1CCc2c(sc3nn[nH]c(=O)c23)C1 (stereo unspecified),-21.7%,-16.9%,-2.4,30.0%,-18.1%,19.9
Cc1ccc(C(C(=O)NCc2ccccc2)N(Cc2cccs2)C(=O)c2ccc3c(c2)OCCO3)cc1 (stereo unspecified),3.66µM*,-3.0%,-6.7,18.5%,9.2µM*,-7.4
O=C(COc1ccccc1Cl)Nc1cnn(Cc2ccccc2)c1,?,-17.2%,1.0,37.8%,-10.1%,-12.7
CCNc1nc(C)nc2c1oc1ccccc12,-21.3%,16.9%,1.6,-11.2%,0.581µM*,7.7
COc1ccccc1-c1noc(-c2ccc(NC3CCCC3)c([N+](=O)[O-])c2)n1,23.1µM*,/,-2.1,/,18.4µM*,/
CCCOc1ccc(C(=O)N2CCC(c3nc4ccccc4o3)CC2)cc1,/,/,1.9,/,/,/
CCc1ccc(OCC(=O)NNC(=S)NC(=O)C2CC2)c(Br)c1,13µM*,-17.5%,-3.2,?,16.4µM*,109.6
COc1cc(NS(=O)(=O)c2cccc(Cl)c2C)cc2sc(NC(C)=O)nc12,/,/,19.8,/,/,/
COc1ccc(CNC(=O)Cc2csc(Nc3nc(=S)[nH]c4ccccc34)n2)cc1,?,12.6µM*,-3.9,1.78µM*,?,21.0
O=C(CCN1C(=O)/C(=C/c2ccccc2Cl)SC1=S)N1CCOCC1,3.66µM*,?,2.7,7.08µM*,5.17µM*,-112.3*
COc1ccc(OC)c(C2CCCN2CC(=O)N(CCC#N)c2ccccc2F)c1 (stereo unspecified),/,/,2.7,/,/,/
Cc1ccc(-n2c(=O)c3c(cnn3C)n(Cc3ccc(Cl)cc3)c2=O)cc1,?,/,-1.7,/,-10.4%,/
O=C(NC(=S)Nc1ccc(CN2CCOCC2)cc1)c1cc2ccccc2o1,-8.8%,-11.9%,-4.6,10.3%,?,-6.0
CCOc1ccc(C(C#N)N2CCOCC2)cc1OC (stereo unspecified),-3.4%,-5.6%,0.0,30.2%,6.5%,13.2
CCC(C)[C@H]1CNCCN1CC1(c2ccccc2)CC1 (stereo partly specified),18.4µM*,/,-8.7,/,20.6µM*,-14.5
Cc1ccccc1C(CC(=O)Nc1cccc(-c2ccno2)c1)n1cccc1 (stereo unspecified),/,/,8.5,/,/,/
Cc1ccc(CCNC(=O)c2ccc(CSc3nc4ccncc4n3Cc3ccc(F)cc3)cc2)cc1,16.4µM*,/,3.7,/,16.4µM*,/
O=C(O)c1ccc(/C=C2\COc3ccccc3C2=O)cc1,18.4µM*,6.31µM*,-2.4,7.08µM*,?,-105.0*
Cc1ccc(NC(=O)CN2C(=O)S/C(=C\c3cccn3-c3ccc(C(=O)O)cc3)C2=O)cc1,/,/,-3.4,/,/,/
SMILES,DT40 TDP1 no CPT,Gal4-VP16 FLuc,LDHA inh,RORg inh,DT40 TDP1 CPT,IL1B secr inh
CCC(CC)C(=O)Nc1ccc(Cl)c(Cl)c1,13µM*,8.6%,-6.0,19.8%,-28.5%,12.9
CC(=O)n1cc([C@H]2C=C(C(=O)N3CCN(Cc4ccc5c(c4)OCO5)CC3)O[C@@H](OCCCCO)C2)c2ccccc21,?,-12.1%,-1.6,34.7%,16.4µM*,-15.5
O=C(OCc1cn([C@H]2CN(C(=O)C3CCCCC3)[C@@H](c3ccc(Cl)cc3)C[C@@H]2O)nn1)c1ccccc1,20.6µM*,/,-1.3,/,?,-19.7
COc1cccc2c(C)nc(Nc3nc(CSc4nnc(C)s4)cc(=O)[nH]3)nc12,18.4µM*,?,-6.7,20.8%,23.1µM*,-6.5
C=CCOC(=O)C1=C[C@H](c2cn(C(C)=O)c3ccccc23)C[C@H](OCc2ccc(CO)cc2)O1,20.6µM*,-2.1%,0.6,34.1%,?,18.4
CC(C)c1cc(N2CCN(C)CC2)n2c(nc3ccccc32)c1C#N,/,/,-3.6,/,/,/
COc1cc(CNc2ccc3[nH]c(=O)[nH]c3c2)cc(Br)c1OCC(=O)NC(C)(C)C,?,-0.8%,9.4,-28.2%,?,-67.6*
CC(=O)Oc1ccc(/C=C2/SC(=S)N(Cc3ccccc3)C2=O)cc1,-16.5%,-0.5%,2.4,6.7%,-6.6%,-11.4
COc1ccccc1CNC(=O)Cn1ccc2cccc(OC)c21,/,/,3.9,/,/,/
CN(C)S(=O)(=O)c1cccc(Nc2nc(CN3CCOCC3)nc3sc4c(c23)CCCC4)c1,/,/,14.9,/,/,/
COc1ccc(COc2cc(-c3cccc(OC)c3)nc3ccc(NC(=O)C(C)C)cc23)cc1,4.61µM*,-27.0%,-2.9,37.5%,4.61µM*,61.2
COc1cc2nc(N(CCCN(C)C)C(=O)c3ccc(S(=O)(=O)N4CCc5ccccc5C4)cc3)sc2cc1OC,?,/,-3.7,/,?,-96.2*
C#CCN(C[C@@H]1[C@@H](OC(=O)NCCCCCC)[C@@H](OC(=O)NCCCCCC)Cn2c(=O)n(CCCCCC)c(=O)n21)S(=O)(=O)c1ccc(C)cc1,?,/,-9.4,/,?,3.4
COc1ccc(/C=C/c2c(-c3ccc(OC)cc3)oc3ccc(-c4ccc(OC)cc4)cc23)cc1,5.0%,-6.3%,1.7,-1.3%,-1.6%,-1.0
Cc1ccc(-n2nc(C(=O)N3CCN(c4ccccc4)CC3)c(=O)n(C)c2=O)cc1,-16.6%,/,-1.0,/,-9.1%,/
Cc1cccc(C2NC(=O)c3ccccc3N2)c1 (stereo unspecified),5.17µM*,/,-3.4,/,3.26µM*,0.0
O=C(Nc1c2ccccc2nc2ccccc12)C(Cl)(Cl)Cl,23.1µM*,?,-10.1,?,16.4µM*,?
Cc1ccccc1C1=NN(S(C)(=O)=O)C(c2ccc3nccnc3c2)C1 (stereo unspecified),/,/,-5.9,/,/,/
